The record followed here is PubChem BioAssay.

For test [1], the target named is Single-stranded DNA-binding protein (Escherichia coli (strain K12)) (UniProt P0AGE0). Description: E. coli SSB displacement from DNA, counter-screen for HCV NS3 helicase inhibitor project, biochemical, fluorescence polarization, NIH Clinical Collection (AID 743271; in the data active = inhibition above about 28%). Conditions: stronger effect = higher value, concentration not given here.
A short description of test [2]: fluorescence interference in NS3h assay format, artefact control for HCV NS3 helicase inhibitor project, biochemical, NIH Clinical Collection (AID 743272; call rule not given here;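 also: HCV NS3 helicase with a Cy5 labelled single stranded DNA probe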). The note with it: fluorescence interference counterscreen, stronger effect = lower value.
The subject of test [3] is Neuropilin-2 / VEGF-C interaction (human). Description: inhibitors of NRP2–VEGF-C binding, biochemical, microplate binding format, z-score (AID 743281; call rule not given here). Conditions: microplate NRP2/VEGF-C binding assay; stronger effect = lower value.
Test [4] is described as follows: growth inhibition of DIPG glioma cells, dose response, cell-based, SU-DIPG-XVII, MIPE5.0, CellTiter-Glo, qHTS (AID 1347060; cut-off not given, nearly all actives have AC50 up to about 26 µM). The note with it: SU-DIPG-XVII viability, CellTiter-Glo ATP luminescence. (Cellular ATP, detected with luciferase, serves as a proxy for viable cell number.)
Test [5] is described as follows: growth inhibition of DIPG glioma cells, dose response, cell-based, SU-DIPG-XIII, MIPE4.0, CellTiter-Glo, qHTS (AID 1347061; cut-off not given, nearly all actives have AC50 up to about 37 µM;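 also: cells exposed to compound for 48 hours before readout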). The note with it: SU-DIPG-XIII viability, CellTiter-Glo ATP luminescence.
A short description of test [6]: growth inhibition of DIPG glioma cells, dose response, cell-based, JHH-DIPG-1, MIPE4.0, CellTiter-Glo, qHTS (AID 1347062; cut-off not given, nearly all actives have AC50 up to about 27 µM). The note with it: JHH-DIPG-1 viability, CellTiter-Glo ATP luminescence.
A short description of test [7]: growth inhibition of DIPG glioma cells, dose response, cell-based, SU-DIPG-IV, MIPE4.0, CellTiter-Glo, qHTS (AID 1347063; cut-off not given, nearly all actives have AC50 up to about 30 µM;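 also: compound exposure lasted 48 hours before the viability readout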). Conditions: SU-DIPG-IV viability, CellTiter-Glo ATP luminescence.
Test [8] in a line: SU-DIPG-VI glioma cell viability, MIPE4.0 library, CellTiter-Glo luminescence, qHTS (AID 1347066; cut-off not given, nearly all actives have AC50 up to about 30 µM;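 also: cells exposed to compound for 48 hours before readout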). Conditions: CellTiter-Glo ATP luminescence.
The nature of test [9]: JHH-DIPG-1 glioma cell viability, MIPE5.0 library, CellTiter-Glo luminescence, qHTS (AID 1347067; cut-off not given, nearly all actives have AC50 up to about 26 µM;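 also: cells exposed to compound for 48 hours before readout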). The note with it: JHH-DIPG-1 glioma viability, CellTiter-Glo ATP luminescence.
The nature of test [10]: SU-DIPG-XXV glioma cell viability, MIPE5.0 library, qHTS (AID 1347068; cut-off not given, nearly all actives have IC50 up to about 30 µM).
The test system of the next test is F380Y/beta1. Description: modulators of BK channel variants, profiling panel, selectivity assay, cell-based, U2OS BacMam, thallium flux, beta subunits (AID 1259406).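 Also: initial slope of Thallos dye fluorescence rise after thallium is added; log ratio against the mean of 0.3% DMSO vehicle wells on the same plate.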 The note with it: at 30 µM.
For another test, the system named is F380Y/beta4. The test is described as above. The note with it: at 30 µM.
Test [11] deals with Calcium-activated potassium channel subunit alpha-1 (Homo sapiens) + Leucine-rich repeat-containing protein 26 (Homo sapiens) (UniProt Q12791+Q2I0M4). The test is described as above. Conditions: F380Y/Slo1WT/gamma1, at 30 µM.
Another test relates to R275C/beta4. The test is described as above. Conditions: at 30 µM.
Another test deals with R275C/Slo1WT/beta2. The test is described as above. Conditions: at 30 µM.
Test [12] has as its system Aerobactin synthetase IucA (Klebsiella pneumoniae). Description: IucA aerobactin synthetase inhibitors, biochemical, Tocris library, absorbance (AID 1345561; call rule not given here;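 also: 100% = enzyme without compound and 0% = no enzyme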). Conditions: purified IucA enzyme assay, absorbance (OD) read-out; stronger effect = lower value;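 tested at 8 µM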.
Test [13] in a line: LFS_MB_P medulloblastoma growth inhibition, cell-based, chromothripsis tumors, cisplatin or BGB combos (AID 1671449; in the data active = inhibition above about 80%;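 also: cells exposed for 96 hours; 0% = vehicle DMSO and 100% = killing by high DMSO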). Conditions: LFS_MB_P medulloblastoma cells.
A short description of test [14]: HDN33 neuroblastoma growth inhibition, cell-based, chromothripsis tumors, cisplatin or BGB combos (AID 1671450; in the data active = inhibition above about 80%;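 also: cells exposed to compound for four days; 0% = vehicle DMSO and 100% = cell killing by high DMSO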). Conditions: HDN33 neuroblastoma cells, stronger effect = higher value.
Test [15] in a line: ICB984 medulloblastoma cell growth inhibition, synergistic combos for chromothripsis tumors, cisplatin or BGB combos (AID 1671451; call rule not given here;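 also: cells exposed for 96 hours before readout; 0% = vehicle DMSO and 100% = killing by high DMSO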). Conditions: ICB984 medulloblastoma cells, drug combinations, stronger effect = higher value.
Test [16] is described as follows: HTB85 osteosarcoma cell growth inhibition, synergistic combos for chromothripsis tumors, BGB or cisplatin IC20 combos (AID 1671453; in the data active = inhibition above about 80%;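 also: cells exposed for 96 hours before readout; 0% = vehicle DMSO and 100% = high DMSO killing control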). The note with it: HTB85 osteosarcoma cells, drug combinations, stronger effect = higher value.

Molecules are shown by their SMILES. Several values for one entry are separate records, joined by “and”; a condition that tells them apart may be missing. Equal entries are not always repeated. Inconclusive results are not listed. Activity calls are given as the source filed them.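 The calls were made as follows, unless noted: active = thallium flux through the channel raised or lowered by more than 3 SD from vehicle-only wells, actives on both sides; inactive = the rest.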

Chain of Calcium-activated potassium channel subunit alpha-1 (Homo sapiens) + Leucine-rich repeat-containing protein 26 (Homo sapiens) (Q2I0M4 whole entry, looked up, one chain of several): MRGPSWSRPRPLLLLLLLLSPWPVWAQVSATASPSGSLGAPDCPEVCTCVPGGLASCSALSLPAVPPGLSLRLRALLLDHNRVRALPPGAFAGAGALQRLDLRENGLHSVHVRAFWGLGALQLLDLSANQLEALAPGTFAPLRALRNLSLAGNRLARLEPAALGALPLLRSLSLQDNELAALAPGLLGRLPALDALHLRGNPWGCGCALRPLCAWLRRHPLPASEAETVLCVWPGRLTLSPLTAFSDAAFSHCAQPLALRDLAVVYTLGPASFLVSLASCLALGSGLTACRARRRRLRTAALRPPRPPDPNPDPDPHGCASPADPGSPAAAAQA

The inhibition is the relative decrease from the control value, in per cent. As for `CNCC(O)c1ccc(O)cc1` (centres undefined), the inhibition in test [1] is -0.39% (inactive). In test [2], the fluorescence ratio was 0.96 (inactive). Moreover, in test [3], the z-score is -0.502 (inactive). Also, the compound was called inactive in test [4], in [5], in [6], in test [7], in test [8] and in test [9]. The compound was called inactive in test [10]. The log fold change Tl+ flux with F380Y/beta1 was -4.2e-05 (inactive); in the test on F380Y/beta4 it was -0.01 (inactive); in [11] it was 0.0291 (inactive); in the test on R275C/beta4, -0.013 (inactive); in the test on R275C/Slo1WT/beta2, 0.0309 (inactive).

One may read the remaining activity as the signal under treatment as a percentage of the control signal. As for `NP(N)(=O)NC(=O)c1ccc(F)cc1`, in test [12], the remaining activity was 91.8% (inactive).

Take `C[N+]1(CCC(C(N)=O)(c2ccccc2)c2ccccc2)CCCCC1`: the inhibition in test [1] was -0.1% (inactive). Further, in [2], the fluorescence ratio is 0.95 (inactive). In test [3], the z-score was -0.188 (inactive). The log fold change Tl+ flux in the test on F380Y/beta1 is -0.0163 (inactive); with F380Y/beta4, -0.00383 (inactive); in [11] it was 0.0152 (inactive); in the test with R275C/beta4 it was -0.0252 (inactive); with R275C/Slo1WT/beta2, 0.0123 (inactive).

`C#CCN(C)[C@H](C)Cc1ccccc1`: the inhibition in test [1] is 2.21% (inactive) and -4.29% (inactive). Further, in test [2], the fluorescence ratio was 0.9 (inactive) and 0.99 (inactive). Further, the z-score in test [3] is -0.865 (inactive). Further, the compound was classed as inactive in test [4], in [5], in test [6], in test [7], in test [9] and in test [10]. Besides, the log fold change Tl+ flux in the test with F380Y/beta1 is 0.0474 (inactive); in the test with F380Y/beta4 it was 0.0201 (inactive); in test [11], 0.000386 (inactive); in the test on R275C/beta4, -0.0396 (inactive); with R275C/Slo1WT/beta2, -0.00101 (inactive).

For the compound `CC[C@@H](CO)NC(=O)[C@@H]1C=C2c3cccc4c3c(cn4C)C[C@H]2N(C)C1`, in test [12], the remaining activity is 121% (inactive).

Regarding `NN=C(N)N`, the remaining activity in test [12] is 98% (inactive). The call in test [4], in [9] and in [10] was inactive.

For the compound `O=P1(NCCCl)OCCCN1CCCl` (centres undefined), the call in [4], in test [5], in [6], in test [8], in [9] and in [10] was inactive. The inhibition was -12.1% (inactive) and -23.4% (inactive) in test [13] (at 0.5 µM, stronger effect = higher value); -22% in test [13] (measured here: combination with BGB IC20, at 0.005 µM); -15% and -23.6% in [13] (measured here: combination with BGB IC40, at 0.005 µM); -22.5% and -36.7% in test [13] (measured here: combination with BGB IC40, at 0.05 µM); -34.3% and -30.8% in test [13] (measured here: combination with cisplatin, at 0.5 µM, stronger effect = higher value); -44% and -49.9% in [13] (measured here: combination with cisplatin, at 5 µM, stronger effect = higher value). Besides, the inhibition in test [14] (BGB combo, at 5 µM) is -18.3% and -55.5%; in test [14] (at 0.5 µM), 2.74% (inactive) and -43.1% (inactive); in [14] (cisplatin combo, at 5 µM) it was -14.3% and -32.8%; in test [14] (measured here: with BGB IC20 combination, at 0.5 µM), 36.5% and -51.2%; in test [14] (measured here: with cisplatin IC20 combination, at 0.5 µM), -4.58% and -35.3%; in test [14] (single agent, at 5 µM) it was -24.7% and -29.3%. In addition, the inhibition was -4.87% and -19.5% in test [15] (BGB IC20 combo, at 0.005 µM); -32.7% and -24.5% in test [15] (BGB IC40 combo, at 0.005 µM); -25.4% and -42.1% in [15] (BGB IC40 combo, at 0.05 µM); -22% (inactive) and -43% (inactive) in test [15] (at 0.5 µM); -25.4% and -47.2% in test [15] (cisplatin combo, at 0.05 µM); -28.2% and -28.3% in test [15] (cisplatin combo, at 0.5 µM). In addition, the inhibition in test [15] (cisplatin combo, at 5 µM) is -18% and -28.2%; in test [15] (measured here: 5 uM single agent, at 5 µM), -4.46% and 4.1%; in test [16] (at 0.5 µM), -11.8% (inactive) and -20.1% (inactive); in test [16] (measured here: with BGB IC20, at 0.5 µM), -26.1% and -41.8%; in test [16] (measured here: with BGB IC20, at 5 µM) it was -16.8% and -29.8%; in test [16] (measured here: with cisplatin IC20, at 0.5 µM), 9.75% and -12.8%. Besides, the inhibition in test [16] (measured here: with cisplatin IC20, at 5 µM) is 1.05% and -46.6%; in test [16] (single agent, at 5 µM) it was -10.4% and -9.47%.

In the case of `Oc1cc(Cl)ccc1Oc1ccc(Cl)cc1Cl`, in [1], the inhibition was -0.48% (inactive). The fluorescence ratio in test [2] was 0.91 (inactive). Further, the log fold change Tl+ flux in the test with F380Y/beta1 is -0.302 (active); in the test with F380Y/beta4, -0.429 (active); in test [11], -0.0387 (inactive); in the test on R275C/beta4, 0.0409 (inactive); in the test with R275C/Slo1WT/beta2, -0.125 (active).

`NC1=NC(=O)C(c2ccccc2)O1` (centres undefined): the inhibition in test [1] was 1.44% (inactive). Further, in test [2], the fluorescence ratio is 0.93 (inactive). Further, the z-score in [3] is -1.08 (inactive). The log fold change Tl+ flux with F380Y/beta1 is -0.0441 (inactive); in the test with F380Y/beta4, 0.00709 (inactive); in [11], -0.0447 (inactive); with R275C/beta4, -0.0245 (inactive); in the test on R275C/Slo1WT/beta2, 0.0857 (active).

Turning to `CCN(CC)CCOC(=O)C(O)(c1ccccc1)c1ccccc1`, the inhibition in test [1] was -0.87% (inactive). For the same compound, the fluorescence ratio in test [2] was 0.98 (inactive). Further, the z-score in [3] was 0.28 (inactive). The log fold change Tl+ flux is -0.00425 (inactive) in the test on F380Y/beta1; 0.0464 (inactive) in the test on F380Y/beta4; -0.0223 (inactive) in test [11]; 0.00187 (inactive) in the test with R275C/beta4; -0.00361 (inactive) in the test with R275C/Slo1WT/beta2.

Take `COc1cc(N)c(Cl)cc1C(=O)NC1CN2CCC1CC2` (centres undefined): in test [1], the inhibition is 9.91% (inactive). The fluorescence ratio in test [2] was 0.87 (inactive). In addition, in test [3], the z-score was -0.38 (inactive). Besides, the remaining activity in test [12] is 124% (inactive).

Regarding `CC[C@]1(O)CC[C@H]2[C@@H]3CCC4=CCCC[C@@H]4[C@H]3CC[C@@]21C`, in test [1], the inhibition is 1.44% (inactive). The fluorescence ratio in [2] is 1.02 (inactive). Further, the log fold change Tl+ flux with F380Y/beta1 is -0.128 (active); in the test with F380Y/beta4, -0.128 (active); in test [11], 0.141 (active); in the test on R275C/beta4, 0.243 (active); in the test on R275C/Slo1WT/beta2 it was 0.0508 (inactive).
